Measured values taken from the supplement of paper PMC8728848.
Only a selection was taken, and the strongest signals are over-represented in it overall.

Columns and labels:
Experiment in all cases: glycan array binding signal (z-score within array); higher = stronger binding
Details in all cases: glycan notation: IUPAC condensed, linker removed
[1] = target: Fuc(a1-2)Gal(b1-3)[Fuc(a1-4)]GlcNAc(b1-3)[Fuc(a1-3)[Gal(b1-4)]GlcNAc(b1-6)]Gal(b1-4)Glc
Outline: (§1)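 From the Consortium for Functional Glycomics database, 3228 arrays were curated, keeping only those whose protein sequence was available. Binding is given as a within-array Z-score averaged across arrays sharing a protein sequence and across linkers. Negative Z-scores can be read as non-binding.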

[2] = target: Fuc(a1-2)Gal(b1-4)[Fuc(a1-3)]GlcNAc(b1-2)[Fuc(a1-2)Gal(b1-4)[Fuc(a1-3)]GlcNAc(b1-4)]Man(a1-3)[Fuc(a1-2)Gal(b1-4)[Fuc(a1-3)]GlcNAc(b1-2)Man(a1-6)]Man(b1-4)GlcNAc(b1-4)GlcNAc
Outline: as §1

[3] = target: Fuc(a1-2)[Gal(a1-3)]Gal(b1-3)GlcNAc
Outline: as §1

[4] = target: Fuc(a1-2)[Gal(a1-3)]Gal(b1-4)[Fuc(a1-3)]Glc
Outline: as §1

[5] = target: Fuc(a1-2)[GalNAc(a1-3)]Gal(b1-3)GlcNAc(b1-2)Man(a1-3)[Fuc(a1-2)[GalNAc(a1-3)]Gal(b1-3)GlcNAc(b1-2)Man(a1-6)]Man(b1-4)GlcNAc(b1-4)GlcNAc
Outline: as §1

[6] = target: Fuc(a1-2)[GalNAc(a1-3)]Gal(b1-4)GlcNAc(b1-3)GalNAc
Outline: as §1

[7] = target: Fuc(a1-2)[GalNAc(a1-4)]Gal(b1-4)GlcNAc
Outline: as §1

[8] = target: Gal(b1-3)GalNAc(b1-4)[Neu5Ac(a2-3)]Gal(b1-4)Glc
Outline: as §1

[9] = target: Gal(b1-3)GlcNAc(b1-2)Man(a1-3)[Gal(b1-3)GlcNAc(b1-2)Man(a1-6)]Man(b1-4)GlcNAc(b1-4)[Fuc(a1-6)]GlcNAc
Outline: as §1

[10] = target: Gal(b1-3)GlcNAc(b1-2)Man(a1-3)[GlcNAc(b1-4)][Gal(b1-3)GlcNAc(b1-2)Man(a1-6)]Man(b1-4)GlcNAc(b1-4)GlcNAc
Outline: as §1

Gal(b1-4)Glc6S = target: Gal(b1-4)Glc6S
Outline: as §1

[11] = target: Gal(b1-4)GlcNAc(b1-2)Man(a1-3)[Gal(b1-4)GlcNAc(b1-2)Man(a1-6)]Man(b1-4)GlcNAc(b1-4)[Fuc(a1-6)]GlcNAc
Outline: as §1

[12] = target: Gal(b1-4)GlcNAc(b1-2)Man(a1-3)[Gal(b1-4)GlcNAc(b1-2)Man(a1-6)][Gal(b1-4)GlcNAc(b1-4)]Man(b1-4)GlcNAc(b1-4)[Fuc(a1-6)]GlcNAc
Outline: as §1

[13] = target: Gal(b1-4)GlcNAc(b1-3)Gal(b1-3)GalNAc
Outline: as §1

[14] = target: Gal(b1-4)GlcNAc(b1-3)Gal(b1-4)GlcNAc(b1-2)Man(a1-3)[Gal(b1-4)GlcNAc(b1-3)Gal(b1-4)GlcNAc(b1-2)Man(a1-6)]Man(b1-4)GlcNAc(b1-4)[Fuc(a1-6)]GlcNAc
Outline: as §1

[15] = target: Gal(b1-4)GlcNAc(b1-3)Gal(b1-4)GlcNAc(b1-3)Gal(b1-4)GlcNAc(b1-2)Man(a1-3)[Gal(b1-4)GlcNAc(b1-3)Gal(b1-4)GlcNAc(b1-3)Gal(b1-4)GlcNAc(b1-2)Man(a1-6)]Man(b1-4)GlcNAc(b1-4)[Fuc(a1-6)]GlcNAc
Outline: as §1

[16] = target: Gal(b1-4)GlcNAc(b1-3)Gal(b1-4)GlcNAc(b1-3)Gal(b1-4)GlcNAc(b1-3)Gal(b1-4)GlcNAc(b1-2)Man(a1-3)[Gal(b1-4)GlcNAc(b1-3)Gal(b1-4)GlcNAc(b1-3)Gal(b1-4)GlcNAc(b1-3)Gal(b1-4)GlcNAc(b1-2)Man(a1-6)]Man(b1-4)GlcNAc(b1-4)[Fuc(a1-6)]GlcNAc
Outline: as §1

[17] = target: Gal(b1-4)GlcNAc(b1-3)Gal(b1-4)GlcNAc(b1-3)Gal(b1-4)GlcNAc(b1-3)Gal(b1-4)GlcNAc(b1-3)Gal(b1-4)GlcNAc(b1-2)Man(a1-3)[Gal(b1-4)GlcNAc(b1-3)Gal(b1-4)GlcNAc(b1-3)Gal(b1-4)GlcNAc(b1-3)Gal(b1-4)GlcNAc(b1-3)Gal(b1-4)GlcNAc(b1-2)Man(a1-6)]Man(b1-4)GlcNAc(b1-4)[Fuc(a1-6)]GlcNAc
Outline: as §1

[18] = target: Gal(b1-4)GlcNAc(b1-3)Gal(b1-4)GlcNAc(b1-6)[Gal(b1-3)]GalNAc
Outline: as §1

Gal3S(b1-4)GlcNAc = target: Gal3S(b1-4)GlcNAc
Outline: as §1

Gal6S(b1-3)GlcNAc6S = target: Gal6S(b1-3)GlcNAc6S
Outline: as §1

[19] = target: GalNAc(b1-3)Gal(a1-6)Gal(b1-4)Glc
Outline: as §1

GalNAc(b1-4)Gal(b1-4)Glc = target: GalNAc(b1-4)Gal(b1-4)Glc
Outline: as §1

GalNAc(b1-6)GalNAc = target: GalNAc(b1-6)GalNAc
Outline: as §1

GlcA(b1-6)Gal = target: GlcA(b1-6)Gal
Outline: as §1

[20] = target: GlcNAc(a1-4)Gal(b1-4)GlcNAc(b1-3)Gal(b1-4)[Fuc(a1-3)]GlcNAc(b1-3)Gal(b1-4)[Fuc(a1-3)]GlcNAc
Outline: as §1

[21] = target: GlcNAc(b1-2)[GlcNAc(b1-4)]Man(a1-3)[GlcNAc(b1-2)Man(a1-6)]Man(b1-4)GlcNAc(b1-4)GlcNAc
Outline: as §1

[22] = target: GlcNAc(b1-2)[GlcNAc(b1-6)]Man(a1-6)[GlcNAc(b1-2)Man(a1-3)]Man(b1-4)GlcNAc(b1-4)[Fuc(a1-6)]GlcNAc
Outline: as §1

GlcNAc(b1-3)Fuc = target: GlcNAc(b1-3)Fuc
Outline: as §1

GlcNAc(b1-3)Gal(b1-4)Glc = target: GlcNAc(b1-3)Gal(b1-4)Glc
Outline: as §1

[23] = target: GlcNAc(b1-3)Gal(b1-4)GlcNAc(b1-2)Man(a1-3)[GlcNAc(b1-3)Gal(b1-4)GlcNAc(b1-2)Man(a1-6)]Man(b1-4)GlcNAc(b1-4)[Fuc(a1-6)]GlcNAc
Outline: as §1

[24] = target: GlcNAc(b1-3)Gal(b1-4)GlcNAc(b1-3)Gal(b1-4)GlcNAc(b1-2)Man(a1-3)[GlcNAc(b1-3)Gal(b1-4)GlcNAc(b1-3)Gal(b1-4)GlcNAc(b1-2)Man(a1-6)]Man(b1-4)GlcNAc(b1-4)[Fuc(a1-6)]GlcNAc
Outline: as §1

[25] = target: GlcNAc(b1-3)Gal(b1-4)GlcNAc(b1-3)Gal(b1-4)GlcNAc(b1-3)Gal(b1-4)GlcNAc(b1-2)Man(a1-3)[GlcNAc(b1-3)Gal(b1-4)GlcNAc(b1-3)Gal(b1-4)GlcNAc(b1-3)Gal(b1-4)GlcNAc(b1-2)Man(a1-6)]Man(b1-4)GlcNAc(b1-4)[Fuc(a1-6)]GlcNAc
Outline: as §1

[26] = target: GlcNAc(b1-3)Gal(b1-4)GlcNAc(b1-3)Gal(b1-4)GlcNAc(b1-3)Gal(b1-4)GlcNAc(b1-2)[GlcNAc(b1-3)Gal(b1-4)GlcNAc(b1-3)Gal(b1-4)GlcNAc(b1-3)Gal(b1-4)GlcNAc(b1-6)]Man(a1-6)[GlcNAc(b1-3)Gal(b1-4)GlcNAc(b1-3)Gal(b1-4)GlcNAc(b1-3)Gal(b1-4)GlcNAc(b1-2)Man(a1-3)]Man(b1-4)GlcNAc(b1-4)[Fuc(a1-6)]GlcNAc
Outline: as §1

[27] = target: GlcNAc(b1-3)Gal(b1-4)GlcNAc(b1-6)[Gal(b1-3)]GalNAc
Outline: as §1

[28] = target: GlcNAc(b1-4)GlcNAc(b1-4)GlcNAc(b1-4)GlcNAc(b1-4)GlcNAc(b1-4)GlcNAc
Outline: as §1

[29] = target: GlcNAc(b1-4)[GlcNAc(b1-6)]GalNAc
Outline: as §1

[30] = target: Man(a1-2)Man(a1-2)Man(a1-6)[Man(a1-3)]Man
Outline: as §1

[31] = target: Man(a1-3)[Man(a1-6)]Man(b1-4)GlcNAc(b1-4)[Fuc(a1-6)]GlcNAc
Outline: as §1

Man(a1-6)Man = target: Man(a1-6)Man
Outline: as §1

[32] = target: Neu5Ac(a2-3)Gal(b1-3)GlcNAc(b1-3)Gal(b1-3)GlcNAc
Outline: as §1

Neu5Ac(a2-3)GalNAc = target: Neu5Ac(a2-3)GalNAc
Outline: as §1

[33] = target: Neu5Ac(a2-6)Gal(b1-4)GlcNAc(b1-2)Man(a1-3)Man(b1-4)GlcNAc(b1-4)GlcNAc
Outline: as §1

[34] = target: Neu5Ac(a2-6)Gal(b1-4)GlcNAc(b1-2)Man(a1-3)[Man(a1-6)]Man(b1-4)GlcNAc(b1-4)GlcNAc
Outline: as §1

[35] = target: Neu5Ac(a2-6)Gal(b1-4)GlcNAc(b1-2)Man(a1-3)[Neu5Ac(a2-6)Gal(b1-4)GlcNAc(b1-2)Man(a1-6)]Man(b1-4)GlcNAc(b1-4)[Fuc(a1-6)]GlcNAc
Outline: as §1

[36] = target: Neu5Ac(a2-6)Gal(b1-4)GlcNAc(b1-3)Gal(b1-4)GlcNAc(b1-6)[Gal(b1-3)]GalNAc
Outline: as §1

B1: HML-Native (Hypnea musciformis), P84871 (protein)
chain: QKFCTLDIAPVCCQIVIGGGMYTAGNACMCEGFVSGVGRCENPKECPCTREAQIPSCCSSRWGLVSVTGKCACDCLGGTVAFPEPCPSPY
glycan array binding signal (z-score) [1]: -0.188 | glycan array binding signal (z-score) [2]: -0.059 | glycan array binding signal (z-score) [3]: -0.211 | glycan array binding signal (z-score) [4]: -0.283 | glycan array binding signal (z-score) [5]: -0.093 | glycan array binding signal (z-score) [6]: -0.302 | glycan array binding signal (z-score) [7]: -0.162 | glycan array binding signal (z-score) [8]: -0.318 | glycan array binding signal (z-score) [9]: 5.16 | glycan array binding signal (z-score) [10]: -0.276 | glycan array binding signal (z-score) (Gal(b1-4)Glc6S): -0.313 | glycan array binding signal (z-score) [11]: 5.65 | glycan array binding signal (z-score) [12]: 1.48 | glycan array binding signal (z-score) [13]: -0.238 | glycan array binding signal (z-score) [14]: 5.52 | glycan array binding signal (z-score) [15]: 4.93 | glycan array binding signal (z-score) [16]: 4.9 | glycan array binding signal (z-score) [17]: 4.8 | glycan array binding signal (z-score) [18]: -0.192 | glycan array binding signal (z-score) (Gal3S(b1-4)GlcNAc): -0.233 | glycan array binding signal (z-score) (Gal6S(b1-3)GlcNAc6S): -0.323 | glycan array binding signal (z-score) [19]: -0.345 | glycan array binding signal (z-score) (GalNAc(b1-4)Gal(b1-4)Glc): -0.252 | glycan array binding signal (z-score) (GalNAc(b1-6)GalNAc): -0.284 | glycan array binding signal (z-score) (GlcA(b1-6)Gal): -0.241 | glycan array binding signal (z-score) [20]: 0.641 | glycan array binding signal (z-score) [21]: -0.307 | glycan array binding signal (z-score) [22]: 4.99 | glycan array binding signal (z-score) (GlcNAc(b1-3)Fuc): -0.11 | glycan array binding signal (z-score) (GlcNAc(b1-3)Gal(b1-4)Glc): -0.205 | glycan array binding signal (z-score) [23]: 5.62 | glycan array binding signal (z-score) [24]: 5.5 | glycan array binding signal (z-score) [25]: 5.16 | glycan array binding signal (z-score) [26]: 1.38 | glycan array binding signal (z-score) [27]: -0.272 | glycan array binding signal (z-score) [28]: -0.197 | glycan array binding signal (z-score) [29]: -0.239 | glycan array binding signal (z-score) [30]: -0.005 | glycan array binding signal (z-score) [31]: 5.72 | glycan array binding signal (z-score) (Man(a1-6)Man): -0.3 | glycan array binding signal (z-score) [32]: -0.295 | glycan array binding signal (z-score) (Neu5Ac(a2-3)GalNAc): -0.258 | glycan array binding signal (z-score) [33]: -0.157 | glycan array binding signal (z-score) [34]: -0.166 | glycan array binding signal (z-score) [35]: 5.65 | glycan array binding signal (z-score) [36]: -0.205
